Reference: PubChem BioAssay (NCATS)
Inconclusive results are not listed. Calls of active or inactive are those of the source. Calls follow the shape of the dose curve; as a rule, active = well fitted inhibition curve with a large enough effect; inconclusive = small, poorly fitted or top-dose-only effect; inactive = flat fitted curve, though single readings scatter.

Columns and labels:
Experiment in all cases: qHTS profiling for inhibitors of Plasmodium falciparum proliferation (AID 504749); also: nearly all actives have a fitted effect of over 60% in size
Conditions in all cases: P. falciparum in erythrocytes, SYBR Green DNA, 72 h; series mostly up to 28.7 µM
[1] = system: CP266
Outline: (§1)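 Parasite proliferation within erythrocytes, 72 h exposure. Endpoint: SYBR Green I fluorescence after overnight lysis at room temperature. Controls: 0.29 uM artemisinin, DMSO.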

[2] = system: CP268
Outline: as §1

[3] = system: CP269
Outline: as §1

[4] = system: CP286
Outline: as §1

[5] = system: CP291
Outline: as §1

[6] = system: CP297
Outline: as §1

[7] = system: CP305
Outline: as §1

[8] = system: CP315
Outline: as §1

[9] = system: CP325
Outline: as §1

[10] = system: CP329
Outline: as §1

[11] = system: CP335
Outline: as §1

[12] = system: DIV14
Outline: as §1

[13] = system: DIV17
Outline: as §1

[14] = system: DIV30
Outline: as §1

[15] = system: Dd2
Outline: as §1

[16] = system: ECU
Outline: as §1

[17] = system: FAB9
Outline: as §1

[18] = system: GB4
Outline: as §1

[19] = system: HB3
Outline: as §1

[20] = system: ICS
Outline: as §1

[21] = system: JCK
Outline: as §1

[22] = system: N140
Outline: as §1

[23] = system: P93_24
Outline: as §1

[24] = system: P94_40
Outline: as §1

[25] = system: PAD
Outline: as §1

[26] = system: PC15
Outline: as §1

[27] = system: PC26
Outline: as §1

[28] = system: PC49
Outline: as §1

[29] = system: SC27B
Outline: as §1

[30] = system: TAB109
Outline: as §1

[31] = system: TAB113
Outline: as §1

[32] = system: TAB165
Outline: as §1

[33] = system: W2
Outline: as §1

Measured: Potency

NC(=O)CCC1NC(=O)C(Cc2ccccc2)NC(=O)C(Cc2ccc(O)cc2)NC(=O)CCSSCC(C(=O)N2CCCC2C(=O)NC(CCCN=C(N)N)C(=O)NCC(N)=O)NC(=O)C(CC(N)=O)NC1=O (stereo not drawn)
inactive: all assays above
